Measured values published in ChEMBL document CHEMBL5606458, “ASAP - ZIKV NS2B-NS3 protease fluorescence single point” (2024).
Screen size: about 2,700 compounds; about 160 (5.9%) showed an effect of 50% or more. This excerpt belongs to a sample that is enriched for strong results.

Molecular target: Nonstructural protein 3 (Zika virus) (UniProt A0A024AXB9)
Sequence (A0A024AXB9 as listed by the source): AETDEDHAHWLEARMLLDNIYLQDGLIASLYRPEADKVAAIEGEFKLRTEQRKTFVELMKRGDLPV

`CC(C)(C)OC(=O)Cn1ccnc(N2CC[C@@H](CO)C2)c1=O` was tested, and the inhibition (PRVABC59, Concentration 49.5 uM, Number of replicates 2.0, Standard deviation 1.325865675699347 %) was 11.6%, the inhibition (PRVABC59, Concentration 99.01 uM, Number of replicates 2.0, Standard deviation 1.7656333109073532 %) was 22.2% and the inhibition (PRVABC59, Concentration 198.0 uM, Number of replicates 2.0, Standard deviation 1.622873505631253 %) was 37.1%.
`O=C(O)c1cc(Cl)ccc1NS(=O)(=O)c1ccc(Br)cc1` gave an inhibition (PRVABC59, Concentration 49.5 uM, Number of replicates 2.0, Standard deviation 0.7950601733582335 %) of 7.77%, an inhibition (PRVABC59, Concentration 99.01 uM, Number of replicates 2.0, Standard deviation 0.4216229111618842 %) of 14.7% and an inhibition (PRVABC59, Concentration 198.0 uM, Number of replicates 2.0, Standard deviation 0.3312742292956271 %) of 24.5%.
In the case of `CCn1ccnc(N2CC[C@H](c3ccc(C#N)cc3)C2)c1=O`, the inhibition (PRVABC59, Concentration 49.5 uM, Number of replicates 2.0, Standard deviation 3.318813799365356 %) is reported as 8.78%, the inhibition (PRVABC59, Concentration 99.01 uM, Number of replicates 2.0, Standard deviation 2.601162551030959 %) is reported as 17.7% and the inhibition (PRVABC59, Concentration 198.0 uM, Number of replicates 2.0, Standard deviation 2.251403725502818 %) is reported as 31.6%.
`CCn1ccnc(N2CC[C@H](C3CCOCC3)C2)c1=O` showed an inhibition (PRVABC59, Concentration 50.0 uM, Number of replicates 2.0, Standard deviation 1.8994947363510455 %) of 7.04%, an inhibition (PRVABC59, Concentration 100.0 uM, Number of replicates 2.0, Standard deviation 0.728011618047951 %) of 14.4% and an inhibition (PRVABC59, Concentration 200.0 uM, Number of replicates 2.0, Standard deviation 0.3716947428915149 %) of 27.3%.
`N[C@H]1C[C@H](CNC(=O)[C@@H](NC(=O)OCc2ccccc2)c2ccc(OCc3ccccc3)cc2)C1` gave an inhibition (PRVABC59, Concentration 49.5 uM, Number of replicates 2.0, Standard deviation 3.7963377615811797 %) of 3.96%, an inhibition (PRVABC59, Concentration 99.01 uM, Number of replicates 2.0, Standard deviation 2.5827561793492815 %) of 42.9% and an inhibition (PRVABC59, Concentration 198.0 uM, Number of replicates 2.0, Standard deviation 1.1643103990361166 %) of 82.5%.
`O=Cc1ccc(N2CCC(C(=O)N3C[C@@H]4C[C@H](C3)c3cccc(=O)n3C4)CC2)cc1` gave an inhibition (PRVABC59, Concentration 50.0 uM, Number of replicates 1.0) of 21.2%.
`CC(C)Oc1cc(COc2cccnc2F)nc(N2CCNCC2)n1` was tested, and the inhibition (PRVABC59, Concentration 49.5 uM, Number of replicates 2.0, Standard deviation 2.4105168451759336 %) was 4.13%, the inhibition (PRVABC59, Concentration 99.01 uM, Number of replicates 2.0, Standard deviation 2.7698794201931607 %) was 16.6% and the inhibition (PRVABC59, Concentration 198.0 uM, Number of replicates 2.0, Standard deviation 3.834837221821941 %) was 38.4%.
In the case of `COc1cc(COc2cncc3ccccc23)nc(N2CCNCC2)n1`, the inhibition (PRVABC59, Concentration 49.5 uM, Number of replicates 2.0, Standard deviation 3.6633197788698872 %) is reported as 18.2%, the inhibition (PRVABC59, Concentration 99.01 uM, Number of replicates 2.0, Standard deviation 8.620902514901289 %) is reported as 33.6% and the inhibition (PRVABC59, Concentration 198.0 uM, Number of replicates 2.0, Standard deviation 2.631600667850739 %) is reported as 48.9%.
For `COC(=O)c1cncc(OCc2cc(OC)nc(N3CCNCC3)n2)c1`, the inhibition (PRVABC59, Concentration 49.5 uM, Number of replicates 2.0, Standard deviation 0.44537620063304795 %) was 8.58%, the inhibition (PRVABC59, Concentration 99.01 uM, Number of replicates 2.0, Standard deviation 1.920430256118165 %) was 19.8% and the inhibition (PRVABC59, Concentration 198.0 uM, Number of replicates 2.0, Standard deviation 1.464841031153957 %) was 42.9%.
Work on `COc1cc(C(=O)Nc2cnc3ccccc3c2)nc(N2CCNCC2)n1` yielded an inhibition (PRVABC59, Concentration 49.5 uM, Number of replicates 2.0, Standard deviation 31.670721297793175 %) of 46.6%, an inhibition (PRVABC59, Concentration 99.01 uM, Number of replicates 2.0, Standard deviation 1.978331259427643 %) of 52.6% and an inhibition (PRVABC59, Concentration 198.0 uM, Number of replicates 2.0, Standard deviation 3.25586764970173 %) of 44.4%.
With `CCCC[C@H](NC(C)=O)C(=O)N[C@H](C(=O)NCc1ccc(CN)cc1)c1ccc(OCc2ccccc2)cc1` the inhibition (PRVABC59, Concentration 49.5 uM, Number of replicates 2.0, Standard deviation 3.0246149725930045 %) was 4.96%, the inhibition (PRVABC59, Concentration 99.01 uM, Number of replicates 2.0, Standard deviation 5.4426160865401085 %) was 91.7% and the inhibition (PRVABC59, Concentration 198.0 uM, Number of replicates 2.0, Standard deviation 0.23672907001683724 %) was 97.8%.
Molecule `CCCC[C@H](NC(C)=O)C(=O)N[C@H](C(=O)NCc1ccc(C(N)=O)cc1)c1ccc(OCc2ccccc2)cc1` has an inhibition (PRVABC59, Concentration 49.5 uM, Number of replicates 2.0, Standard deviation 2.8803277655268693 %) of 26.6%, an inhibition (PRVABC59, Concentration 99.01 uM, Number of replicates 2.0, Standard deviation 0.054514419737930774 %) of 98.6% and an inhibition (PRVABC59, Concentration 198.0 uM, Number of replicates 2.0, Standard deviation 0.07632018763310308 %) of 99.1%.
For `CCCC[C@H](NC(C)=O)C(=O)N[C@H](C(=O)Nc1ccc(C(N)=O)cc1)c1ccc(OCc2ccccc2)cc1`, the inhibition (PRVABC59, Concentration 49.5 uM, Number of replicates 2.0, Standard deviation 1.0117053428289626 %) was -1.83%, the inhibition (PRVABC59, Concentration 99.01 uM, Number of replicates 2.0, Standard deviation 0.9364545471831264 %) was 1.23% and the inhibition (PRVABC59, Concentration 198.0 uM, Number of replicates 2.0, Standard deviation 0.5455676889131452 %) was 17.7%.
`CCCCCC(=O)N[C@H](C(=O)NCc1cccc(CN)c1)C1CCCCC1` gave an inhibition (PRVABC59, Concentration 49.5 uM, Number of replicates 2.0, Standard deviation 0.08302069360936502 %) of -2.7%, an inhibition (PRVABC59, Concentration 99.01 uM, Number of replicates 2.0, Standard deviation 0.655862366837183 %) of -1.9% and an inhibition (PRVABC59, Concentration 198.0 uM, Number of replicates 2.0, Standard deviation 0.31962821211509684 %) of 41.3%.
Molecule `CCCC[C@H](NC(C)=O)C(=O)N[C@@H](C(=O)NCc1ccc(C(N)=O)cc1)c1ccc(OCc2ccccc2)cc1` has an inhibition (PRVABC59, Concentration 49.5 uM, Number of replicates 2.0, Standard deviation 1.682765526064386 %) of -0.555%, an inhibition (PRVABC59, Concentration 99.01 uM, Number of replicates 2.0, Standard deviation 1.8317792493099265 %) of 2.22% and an inhibition (PRVABC59, Concentration 198.0 uM, Number of replicates 2.0, Standard deviation 1.8535860287294632 %) of 8.29%.
`CCCC[C@H](NC(C)=O)C(=O)N[C@H](C(=O)NCc1ccc(CN)cc1)c1ccccc1` showed an inhibition (PRVABC59, Concentration 49.5 uM, Number of replicates 2.0, Standard deviation 2.0326302034025616 %) of 1.09%, an inhibition (PRVABC59, Concentration 99.01 uM, Number of replicates 2.0, Standard deviation 38.99982941752366 %) of 27.9% and an inhibition (PRVABC59, Concentration 198.0 uM, Number of replicates 2.0, Standard deviation 3.137845684278008 %) of 79.1%.
Work on `COc1ccc2nc(C(F)(F)F)nc(N3CCN(c4ccc(N)nc4)CC3)c2c1` yielded an inhibition (PRVABC59, Concentration 49.5 uM, Number of replicates 2.0, Standard deviation 0.8584962379889504 %) of 14.4%, an inhibition (PRVABC59, Concentration 99.01 uM, Number of replicates 2.0, Standard deviation 2.1800251715639205 %) of 28% and an inhibition (PRVABC59, Concentration 198.0 uM, Number of replicates 2.0, Standard deviation 1.6255789961308644 %) of 43.6%.
With `CC(C)(CO)CN1CC[C@H](c2c[nH]c3ccccc23)C1` the inhibition (PRVABC59, Concentration 49.5 uM, Number of replicates 2.0, Standard deviation 3.1209329969075563 %) was 6.14%, the inhibition (PRVABC59, Concentration 99.01 uM, Number of replicates 2.0, Standard deviation 4.254828207009483 %) was 11.2% and the inhibition (PRVABC59, Concentration 198.0 uM, Number of replicates 2.0, Standard deviation 3.604090306895346 %) was 18.1%.
For `COC[C@@H](C)CNC(=O)c1cc(Cl)ccc1NS(=O)(=O)c1ccc(Oc2ccccc2Cl)cc1`, the inhibition (PRVABC59, Concentration 49.5 uM, Number of replicates 2.0, Standard deviation 0.1936300399043851 %) was 40.8%, the inhibition (PRVABC59, Concentration 99.01 uM, Number of replicates 2.0, Standard deviation 0.11978876131329876 %) was 39.9% and the inhibition (PRVABC59, Concentration 198.0 uM, Number of replicates 2.0, Standard deviation 0.12799289825703533 %) was 17.9%.
